Results published in PubChem BioAssay (NCATS).
Several values for one entry are separate records, joined by “and”; a condition that tells them apart may be missing. Identical values can stand only once. Records with an inconclusive call do not appear. A call without a number means that no potency is given here. Activity calls are given as the source filed them. Unless noted, calls come from the whole dose curve; as a rule, active = well fitted inhibition curve with a large enough effect; inconclusive = small, poorly fitted or top-dose-only effect; inactive = flat fitted curve, though single readings scatter.

Tested on: not listed separately
Assay: P-glycoprotein substrates identified in KB-8-5-11 adenocarcinoma cell line, qHTS therapeutic library screen (AID 1346987); note: nearly all actives have a fitted effect of over 65% in size; note: potency is the fitted concentration of half-maximal effect
Conditions: KB-8-5-11 (P-gp overexpressing) viability, CellTiter-Glo, 72 h; series mostly up to 44.5 µM
Summary of the method: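 KB-8-5-11: colchicine-selected sub-line of KB-3-1 over-expressing P-gp; assay medium lacked colchicine. 72 h drug exposure at 37 degree C, CellTiter-Glo.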

| Structure (SMILES) | Potency |
| --- | --- |
| C[C@@H]1CN(c2c(F)c(N)c3c(=O)c(C(=O)O)cn(C4CC4)c3c2F)C[C@H](C)N1 | inactive |
| CC(=O)[C@H]1CC[C@H]2[C@@H]3CCC4=CC(=O)CC[C@]4(C)[C@H]3CC[C@]12C | 11.8 µM (active) |
| CC1=C(C(=O)O)N2C(=O)[C@@H](NC(=O)C(N)c3ccccc3)[C@H]2SC1 (some centres not stated) | inactive |
| CC1CC2C3CCC4=CC(=O)C=C[C@]4(C)[C@@]3(F)[C@@H](O)C[C@]2(C)[C@@]1(O)C(=O)CO (some centres not stated) | inactive |
| C[C@@H]1C[C@H]2[C@@H]3CCC4=CC(=O)C=C[C@]4(C)[C@@]3(Cl)[C@@H](O)C[C@]2(C)[C@@]1(OC(=O)c1ccco1)C(=O)CCl | inactive |
| Nc1nc(N)c2nc(CNc3ccc(C(=O)NC(CCC(=O)O)C(=O)O)cc3)cnc2n1 (configuration not stated) | 0.0372 µM (active) |
| NC(=O)c1ccc2[nH]ccc2c1 | inactive |
| CN1CCN(c2c(F)cc3c(=O)c(C(=O)O)cn4c3c2OCN4C)CC1 | inactive |
| N[C@@H](Cc1ccc(O)c(O)c1)C(=O)O | inactive |
| CCc1c2c(nc3ccc(OC(=O)N4CCC(N5CCCCC5)CC4)cc13)-c1cc3c(c(=O)n1C2)COC(=O)[C@]3(O)CC | inactive |
| NCCCC(O)(P(=O)(O)O)P(=O)(O)O | inactive |
| NC(=O)c1cccc(N)c1 | inactive |
| Cc1oc(=O)oc1CN1CCN(c2cc3c(cc2F)c(=O)c(C(=O)O)c2n3C(C)S2)CC1 (configuration not stated) | inactive |
| Nc1nc(=S)c2[nH]cnc2[nH]1 | 5.8 µM (active) and 1.18 µM (active) |
| CCOC(=O)c1ccc(C#Cc2ccc3c(c2)C(C)(C)CCS3)nc1 | inactive |
| COc1nc(N)nc2c1ncn2[C@@H]1O[C@H](CO)[C@@H](O)[C@@H]1O | inactive |
| O=C(O)C1CCCN(CCC=C(c2ccccc2)c2ccccc2)C1 (configuration not stated) | inactive |
| OC(Cn1cncn1)(Cn1cncn1)c1ccc(F)cc1F | inactive |
| CCN1CCCC1CNC(=O)c1cc(S(N)(=O)=O)ccc1OC (configuration not stated) | inactive |

| Structure (SMILES) | Potency |
| --- | --- |
| CNS(=O)(=O)CCc1ccc2[nH]cc(C3CCN(C)CC3)c2c1 | inactive |
| CCN(CC)CCn1c(=O)c(Cc2ccc(OC)cc2)nc2ccccc21 | inactive |
| O=S(=O)(c1cccc2cnccc12)N1CCCNCC1 | inactive |
| CCCCS(=N)(=O)CCC(N)C(=O)O (configuration not stated) | inactive |
| CCN(CC)CC#CCOC(=O)C(O)(c1ccccc1)C1CCCCC1 (configuration not stated) | inactive |
| CCOC(=O)[C@H](CCc1ccccc1)N[C@H]1CS[C@H](c2cccs2)CN(CC(=O)O)C1=O | inactive |
| O=P(O)(O)C(O)(Cc1cccnc1)P(=O)(O)O | inactive |
| COc1ccccc1OCC(O)COC(N)=O (configuration not stated) | inactive |
| CCN(C)C(=O)Oc1cccc([C@H](C)N(C)C)c1 | inactive |
| CC(=O)[C@H]1CC[C@H]2[C@@H]3CC=C4C[C@@H](O)CC[C@]4(C)[C@H]3CC[C@]12C | inactive |
| CC(C)C[C@H](NC(=O)[C@H](CCc1ccccc1)NC(=O)CN1CCOCC1)C(=O)N[C@@H](Cc1ccccc1)C(=O)N[C@@H](CC(C)C)C(=O)[C@@]1(C)CO1 | 9.2 µM (active) |
| COc1cc2nc(N3CCCN(C)CC3)nc(NC3CCN(Cc4ccccc4)CC3)c2cc1OC | 9.35 µM (active) |
| COc1cc2ncnc(Nc3cccc(Cl)c3)c2cc1OC | 8.33 µM (active) and 16.4 µM (active) |
| O=C(O)c1cn(C2CC2)c2cc(N3CCNCC3)c(F)cc2c1=O | inactive |
| COc1ccc(C(=O)CC(=O)c2ccc(C(C)(C)C)cc2)cc1 | inactive |
| CNS(=O)(=O)Cc1ccc2[nH]cc(CCN(C)C)c2c1 | inactive |
| Cn1c(=O)c2c(ncn2CC(O)CO)n(C)c1=O (configuration not stated) | inactive |
| CC(C)NCC(O)c1ccc(NS(C)(=O)=O)cc1 (configuration not stated) | inactive |

Tested on: not listed separately
Assay: Natriuretic polypeptide receptor (hNpr1) antagonism - Pilot counterscreen GloSensor control cell line (AID 1347045; calls by dose curve)
Conditions: HEK293 cGMP GloSensor cells, SNP-stimulated luminescence, 20 min; series mostly up to 38.3 µM
Summary of the method: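 HEK293 cells carrying the GloSensor cGMP sensor (GIP/pGS-40F) were loaded with 2% GloSensor reagent for 2 h, exposed to compounds for 30 min, and then stimulated with 50 uM sodium nitroprusside for 20 min at room temperature.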

| Structure (SMILES) | Potency |
| --- | --- |
| CC1=C(C(=O)O)N2C(=O)[C@@H](NC(=O)C(N)c3ccccc3)[C@H]2SC1 (some centres not stated) | inactive |
| CC1CC2C3CCC4=CC(=O)C=C[C@]4(C)[C@@]3(F)[C@@H](O)C[C@]2(C)[C@@]1(O)C(=O)CO (some centres not stated) | inactive |
| Nc1nc(N)c2nc(CNc3ccc(C(=O)NC(CCC(=O)O)C(=O)O)cc3)cnc2n1 (configuration not stated) | inactive |
| NC(=O)c1ccc2[nH]ccc2c1 | inactive |
| N[C@@H](Cc1ccc(O)c(O)c1)C(=O)O | inactive |
| NC(=O)c1cccc(N)c1 | inactive |
| O=C(O)C1CCCN(CCC=C(c2ccccc2)c2ccccc2)C1 (configuration not stated) | inactive |
| CCN1CCCC1CNC(=O)c1cc(S(N)(=O)=O)ccc1OC (configuration not stated) | inactive |
| CCCCS(=N)(=O)CCC(N)C(=O)O (configuration not stated) | inactive |
| COc1cc2nc(N3CCCN(C)CC3)nc(NC3CCN(Cc4ccccc4)CC3)c2cc1OC | inactive |
| COc1cc2ncnc(Nc3cccc(Cl)c3)c2cc1OC | inactive |
| CC(C)NCC(O)c1ccc(NS(C)(=O)=O)cc1 (configuration not stated) | inactive |

Molecular target: Atrial natriuretic peptide receptor 1 (Homo sapiens) (UniProt P16066)
Assay: Natriuretic polypeptide receptor (hNpr1) antagonism - Pilot screen (AID 1347049; calls by dose curve;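 note: agonist-evoked cGMP luminescence read 20 min after hNppA addition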)
Conditions: hNpr1 cells, antagonist mode cGMP read-out; series mostly up to 57.5 µM
Summary of the method: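 HEK293 cells expressing hNpr1 and GloSensor cGMP luciferase, 1500/well, loaded with 2% GloSensor reagent 2 h, compound 30 min at room temperature; luminescence read before and 20 min after 0.1 nM hNppA stimulation.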

Atrial natriuretic peptide receptor 1 (Homo sapiens), sequence (P16066 whole entry, looked up): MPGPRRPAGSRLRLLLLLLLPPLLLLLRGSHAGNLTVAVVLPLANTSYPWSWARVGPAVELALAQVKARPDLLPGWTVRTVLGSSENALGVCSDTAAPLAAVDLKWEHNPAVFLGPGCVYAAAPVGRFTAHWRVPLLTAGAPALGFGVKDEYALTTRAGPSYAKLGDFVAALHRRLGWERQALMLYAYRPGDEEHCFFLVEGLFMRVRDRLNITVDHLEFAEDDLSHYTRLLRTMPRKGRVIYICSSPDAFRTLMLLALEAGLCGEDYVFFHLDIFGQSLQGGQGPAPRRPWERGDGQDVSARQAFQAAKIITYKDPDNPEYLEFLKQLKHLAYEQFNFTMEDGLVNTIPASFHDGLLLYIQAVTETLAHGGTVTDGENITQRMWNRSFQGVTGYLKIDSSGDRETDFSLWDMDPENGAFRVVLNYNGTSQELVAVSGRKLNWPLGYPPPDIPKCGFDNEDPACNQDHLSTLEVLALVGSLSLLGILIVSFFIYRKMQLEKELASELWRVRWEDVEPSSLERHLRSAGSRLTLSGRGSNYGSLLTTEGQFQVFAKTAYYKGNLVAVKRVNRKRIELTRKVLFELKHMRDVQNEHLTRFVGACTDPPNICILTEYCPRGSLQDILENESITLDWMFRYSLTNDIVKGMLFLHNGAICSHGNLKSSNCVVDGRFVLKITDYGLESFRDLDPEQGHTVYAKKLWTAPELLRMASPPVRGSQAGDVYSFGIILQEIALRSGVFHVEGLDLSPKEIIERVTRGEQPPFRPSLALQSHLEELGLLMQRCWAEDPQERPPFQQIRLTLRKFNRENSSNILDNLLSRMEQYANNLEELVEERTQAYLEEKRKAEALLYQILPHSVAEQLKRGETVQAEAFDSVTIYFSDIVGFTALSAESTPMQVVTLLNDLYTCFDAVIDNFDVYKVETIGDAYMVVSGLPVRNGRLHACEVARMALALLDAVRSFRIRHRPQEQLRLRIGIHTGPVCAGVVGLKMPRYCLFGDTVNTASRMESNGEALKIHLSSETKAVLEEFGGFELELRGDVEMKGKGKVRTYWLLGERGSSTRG

| Structure (SMILES) | Potency |
| --- | --- |
| CC1=C(C(=O)O)N2C(=O)[C@@H](NC(=O)C(N)c3ccccc3)[C@H]2SC1 (some centres not stated) | inactive |
| CC1CC2C3CCC4=CC(=O)C=C[C@]4(C)[C@@]3(F)[C@@H](O)C[C@]2(C)[C@@]1(O)C(=O)CO (some centres not stated) | inactive |
| Nc1nc(N)c2nc(CNc3ccc(C(=O)NC(CCC(=O)O)C(=O)O)cc3)cnc2n1 (configuration not stated) | inactive |
| NC(=O)c1ccc2[nH]ccc2c1 | inactive |
| NC(=O)c1cccc(N)c1 | inactive |
| O=C(O)C1CCCN(CCC=C(c2ccccc2)c2ccccc2)C1 (configuration not stated) | inactive |
| CCN1CCCC1CNC(=O)c1cc(S(N)(=O)=O)ccc1OC (configuration not stated) | inactive |
| CCN(CC)CCn1c(=O)c(Cc2ccc(OC)cc2)nc2ccccc21 | inactive |
| CCCCS(=N)(=O)CCC(N)C(=O)O (configuration not stated) | inactive |
| CCN(CC)CC#CCOC(=O)C(O)(c1ccccc1)C1CCCCC1 (configuration not stated) | inactive |
| COc1cc2nc(N3CCCN(C)CC3)nc(NC3CCN(Cc4ccccc4)CC3)c2cc1OC | inactive |
| COc1cc2ncnc(Nc3cccc(Cl)c3)c2cc1OC | inactive |
| CC(C)NCC(O)c1ccc(NS(C)(=O)=O)cc1 (configuration not stated) | inactive |
